Assay results reported in PubChem BioAssay (NCI).
The panel holds about 83,000 compounds, 20% with a hit somewhere; the sample as a whole holds those more often.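 A percent growth of 40 corresponds to 60% growth inhibition; 0 means no net growth; -100 means all cells died. Active threshold: below 10.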 Values without a mark were called inactive. Calls of active or inactive are those of the source.

Assays:
Experiment in all cases: NCI-60 one-dose screen, 48 h (100 = growth as untreated, 0 = no growth, -100 = all killed)
HCT-15 colon = details: 10 µM unless noted
SNB-75 CNS = details: 10 µM
SNB-19 CNS = details: 10 µM unless noted
U251 CNS = details: 10 µM unless noted
PC-3 prostate = details: 10 µM unless noted
SK-MEL-5 melanoma = details: 10 µM unless noted
UACC-62 melanoma = details: 10 µM unless noted
LOX IMVI melanoma = details: 10 µM unless noted
SK-MEL-28 melanoma = details: 10 µM unless noted
SK-MEL-2 melanoma = details: 10 µM unless noted
EKVX NSCLC = details: 10 µM unless noted
SN12C renal = details: 10 µM unless noted
UO-31 renal = details: 10 µM unless noted
TK-10 renal = details: 10 µM unless noted
ACHN renal = details: 10 µM unless noted
CAKI-1 renal = details: 10 µM unless noted
A498 renal = details: 10 µM unless noted
CCRF-CEM leukemia = details: 10 µM unless noted
MOLT-4 leukemia = details: 10 µM unless noted
HT29 colon = details: 10 µM unless noted

SMILES | growth (HCT-15 colon) | growth (SNB-75 CNS) | growth (SNB-19 CNS) | growth (U251 CNS) | growth (PC-3 prostate) | growth (SK-MEL-5 melanoma) | growth (UACC-62 melanoma) | growth (LOX IMVI melanoma) | growth (SK-MEL-28 melanoma) | growth (SK-MEL-2 melanoma) | growth (EKVX NSCLC) | growth (SN12C renal) | growth (UO-31 renal) | growth (TK-10 renal) | growth (ACHN renal) | growth (CAKI-1 renal) | growth (A498 renal) | growth (CCRF-CEM leukemia) | growth (MOLT-4 leukemia) | growth (HT29 colon)
O=C1Nc2ccc3c(c2/C1=C\c1cc2c(cc1Br)OCO2)OCO3 | 22.9% | -37.7% (active) | 42% | 13.4% | 16.6% | -19.9% (active) | 43.9% | -29.5% (active) | 19.4% | 42.4% | 37.3% | 26.7% | -15.9% (active) | -31.2% (active) | 11.4% | -25.7% (active) | 19.1% | 10% (active) | 35.7% | –
Nc1nc(-c2ccccc2)c(CCCOc2ccc(NC(=O)CBr)cc2)c(=O)[nH]1 | 101% | 94.3% | 91.1% | 86.4% | 107% | 92.9% | 90.3% | 20.3% | 104% | 101% | 117% | 91.5% | 71% | 102% | 96.2% | 106% | 103% | 29.1% | 96.1% | –
O=C1c2ccccc2-c2ccccc2C1(Cl)Cl | -60.2% (active) | – | – | -90.1% (active) | -29.5% (active) | – | -83.4% (active) | -31.8% (active) | – | -71% (active) | -93.2% (active) | -76.1% (active) | -100% (active) | 90% | -67% (active) | -92.1% (active) | 101% | 11.2% | 0.097% (active) | -38.4% (active)
Cc1ccc(Cc2c(C=O)nc(N)[nH]c2=O)c2ccccc12 | 101% | 93% | 98.5% | 95.3% | 88.8% | 107% | 110% | 96.2% | 104% | – | 101% | 96.9% | 81.2% | 112% | 107% | 92.7% | 118% | 80% | 86.8% | –
Cn1ncc2c(Sc3ccc(Cl)cc3)ncnc21 | 97% | 86.7% | 81.6% | 81.9% | 78.1% | 90.1% | 87.9% | 78.3% | 102% | -13.3% (active) | 90.2% | 90.1% | 71% | 82.7% | 95.1% | – | 86.3% | 95.3% | 95.8% | –
COc1cc(/C=C/c2cc(/C=C/c3ccc(O)c(OC)c3)n(C(N)=O)n2)ccc1O | 4.33% (active) | -40.9% (active) | 4.95% (active) | -10.9% (active) | -23.5% (active) | -33% (active) | -47.2% (active) | 1.48% (active) | -24.6% (active) | -52.7% (active) | – | -5.22% (active) | -22.1% (active) | 4.79% (active) | -11.2% (active) | 14.1% | -24.4% (active) | -22.9% (active) | -33% (active) | –
COc1ccc(-c2c(-c3cc(OC)c4c(c3)OCO4)noc2N)cc1 | 14.2% | 25.9% | 34.4% | 16.4% | 25.6% | -54.4% (active) | 32.7% | 15.4% | 58.8% | 53.4% | 44.6% | 22.9% | 36.1% | 54.8% | – | 38.7% | 23.6% | 14.1% | 4.69% (active) | –
NC(N)=Nc1nc2ccccc2o1 | 105% | 111% | 99.7% | 101% | 57.6% | 93.8% | 104% | 95.5% | 95.5% | 133% | 109% | 110% | 99.9% | 129% | 96.6% | – | 89.5% | 80.1% | 95.4% | –
COc1ccc(NC(=O)CSc2nc(-c3ccc(OC)c(OC)c3)cc(-c3cc(OC)c(OC)c(OC)c3)n2)cc1 | 100% | 76% | 91.3% | 105% | 88.6% | 88.7% | 92.2% | 97.1% | 108% | 89% | 108% | 93.9% | 35.4% | 96.8% | – | 83.8% | 99.8% | 101% | 84.8% | –
